Only a selection was taken, and hits are over-represented in it overall.
VHR inh color = inhibitors of human VHR1 phosphatase (DUSP3) | AID 1992 | inhibition, % at 20 µM | 0.7% of 50,000 active | P51452 | recombinant VHR phosphatase, colorimetric substrate read-out; in the data active = inhibition above about 60%
Target sequence (P51452 whole entry, looked up): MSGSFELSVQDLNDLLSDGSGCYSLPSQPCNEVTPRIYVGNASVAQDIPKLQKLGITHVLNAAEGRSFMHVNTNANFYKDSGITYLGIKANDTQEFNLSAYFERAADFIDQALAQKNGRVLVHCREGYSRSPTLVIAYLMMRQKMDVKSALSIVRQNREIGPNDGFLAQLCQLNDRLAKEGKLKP
A number is an active result; . = inactive.

SMILES	VHR inh color
COc1ccc(OCC(=O)Nc2sc3c(c2C(N)=O)CCCC3)cc1	.
Cc1ccc(C)n1-c1cc(C(=O)O)ccc1O	.
O=C(O)c1cccc(-c2ccc(/C=N/Nc3ccc([N+](=O)[O-])cn3)o2)c1	90
CCC1=NN2C(=N)/C(=C/c3ccc(OCCOc4cccc(OC)c4)c(OC)c3)C(=O)N=C2S1	.
CC1=C(C#N)c2nc(N)c(C#N)c(C)c2/C1=C\c1ccc(-c2ccc(C(=O)O)cc2)o1	.
O=C(Cn1cc(C=C2C(=O)NC(=S)NC2=O)c2ccccc21)Nc1ccccc1	.
COc1ccccc1N1C(=O)C2C(C1=O)C2(c1ccccc1)c1ccccc1 (configuration not stated)	.
Cc1cnc(NC(=O)C2CC3CCC2C3)s1 (configuration not stated)	.
CCOc1cc(/C=N/Nc2nc(-c3ccccc3)cs2)ccc1O	.
Cc1ccc(-c2ccc(C=C3C(=O)NC(=S)NC3=O)o2)c(Br)c1	.
O=C(Nc1ccccc1F)C1(c2ccccc2)CC1(Cl)Cl (configuration not stated)	.
CCOC(=O)C1=C(C)N=c2s/c(=C\c3ccc(OC)c(O)c3)c(=O)n2C1c1cccc(OC)c1 (configuration not stated)	.
CCOc1cc(-c2ccc(O)cc2)cc(=O)c2c(C)oc(C)c12	.
COc1ccc(C(=O)Nc2ccc(S(=O)(=O)Nc3cc(C)on3)cc2)c(OC)c1	109.8
CCOc1cc(/C=C2/SC(=S)N(c3ccccc3)C2=O)ccc1OC(=O)c1ccco1	.
COc1cc(OC)c([N+](=O)[O-])cc1/C=C1\C=C(c2ccc(Cl)cc2)OC1=O	.
Cc1ccc(NCC(=O)N/N=C\C=C\c2ccco2)cc1	.
COc1ccc(CN2CCN(C3CCCC(C)C3)CC2)c(OC)c1OC (configuration not stated)	.
CC(C(=O)c1ccc(Cl)cc1)[n+]1cccc(NC(=O)c2ccccc2)c1 (configuration not stated)	.
Cc1cc(C)nc(SCC(=O)N/N=C/c2c(Cl)cccc2Cl)n1	.
O=C(CSc1nc2ccc(N3C(=O)c4ccccc4C3=O)cc2s1)c1ccc([N+](=O)[O-])cc1	.
CCOc1ccccc1NC(=O)CN(c1ccccc1Cl)S(C)(=O)=O	.
O=C1CC(c2cc([N+](=O)[O-])ccc2Cl)c2cc(Br)c3ccccc3c2N1 (configuration not stated)	.
O=C1C=CC(=O)c2c1c(-c1ccccc1)nn2-c1ccccc1	86
COC(=O)c1sc(NC(=O)COc2ccc3ccccc3c2)c(C(N)=O)c1C	96.9
SMILES	VHR inh color
N#CC1=C(S)NC(=O)C(C#N)C12CCCCC2 (configuration not stated)	81
Cc1cc(C)cc(OCCCc2c(C)n[nH]c2C)c1	.
CC1CCN(c2ccc(C=C3C(=O)c4ccccc4C3=O)cc2[N+](=O)[O-])CC1	.
O=C1c2ccccc2/C(=N/N=C/C=C/c2ccco2)C1C(=O)C(c1ccccc1)c1ccccc1 (configuration not stated)	88.3
CC(C)CCNC(=O)c1cccc(I)c1	.
O=C(Nc1ccc([N+](=O)[O-])cc1)C1C2C3CCC(C3)C12 (configuration not stated)	84.4
COC(=O)C1=C(C)NC(=O)CC1c1ccccc1C(F)(F)F (configuration not stated)	.
CCOc1ccc(N2Cc3ccccc3C2)cc1	.
O=C(O)c1cc(-c2ccc(/C=N/Nc3ccc([N+](=O)[O-])cn3)o2)ccc1Cl	.
O=C(Nc1ncc(Cc2cccc([N+](=O)[O-])c2)s1)c1ccc(Br)cc1	.
CCCC1=NN2C(=N)/C(=C/c3ccc4c(c3)OCO4)C(=O)N=C2S1	104.6
CCc1ccc(C2C(C(=O)OC3CCCC3)=C(C)NC3=C2C(=O)CCC3)cc1 (configuration not stated)	.
CC1=C(C(=O)OC(C)C)C(c2ccccc2Cl)CC(=O)N1 (configuration not stated)	.
Cc1nn2c(C(F)(F)F)cc(-c3ccc(Cl)cc3)nc2c1C(N)=O	.
Cc1nc2cc(-c3ccccc3)nn2c(C)c1C	117.3
O=C1c2ccccc2C(=O)N1CC(O)Cn1c2ccccc2c2ccccc21 (configuration not stated)	.
CCC(C)N1C(=O)C(=O)N(C2CCCCC2)C1=O (configuration not stated)	.
O=C1C2C3C=CC(C2C(=O)N1C1CCCCC1)C1C(=O)N(C2CCCCC2)C(=O)C31 (configuration not stated)	105.9
C(/C=C/c1ccco1)=N/N1CCN(c2ccccc2)CC1	.
CCCC1=NN2C(=N)/C(=C/c3cc(OC)ccc3OC)C(=O)N=C2S1	111.6
O=C1C2C3C=CC(C2C(=O)N1Cc1ccccc1)C1C(=O)N(Cc2ccccc2)C(=O)C31 (configuration not stated)	.
O=C(Nc1cccc2ccccc12)C1(c2ccccc2)CC1(Cl)Cl (configuration not stated)	118
O=C(Nc1ccc([N+](=O)[O-])cc1)C1C(c2ccccc2)=C1c1ccccc1	.
CCOc1ccccc1NC(=O)c1ccccc1	.
CCOC(=O)C1=C(O)/C(=C/c2cccc(OC)c2)SC1=Nc1ccccc1	.
SMILES	VHR inh color
COCCN1C(=O)/C(=C/c2ccccc2)SC1=S	.
CCOc1cccc(=O)c2c(C)[nH]c(C)c12	75.3
Cc1c(C(=O)NCCO)c(-c2ccccc2)nn1-c1ccccc1	.
CC1CN(C(=O)C2(C)CCCCC2)c2ccccc21 (configuration not stated)	.
Cc1ccc(C(=O)Nc2ccccc2-c2ccccc2)cc1	.
O=C(N/N=C\c1ccc(Cl)cc1Cl)c1cccc2cc[nH]c12	.
Cc1ccc(OCC(=O)N/N=C\c2ccco2)cc1	.
Cc1cc(OCC(O)CN2CCN(CCO)CC2)cc(C)c1Cl (configuration not stated)	.
Cc1cccc(N2CCN(C(=O)c3cc(-c4ccc(Cl)cc4)nc4ccccc34)CC2)c1C	.
c1ccc(Nc2nc(-c3ccncc3)cs2)cc1	.
COC(=O)C1=C(C)NC(=O)CC1c1ccc(F)c(Br)c1 (configuration not stated)	.
N#CC1=C(SCc2ccccc2)NC(=O)C(C#N)C12CCCCC2 (configuration not stated)	.
COc1cccc(C2NC(=S)NC(C)=C2C(=O)Nc2cccc(Cl)c2)c1 (configuration not stated)	.
Cc1cc(C)c2nc3s/c(=C\c4ccccc4)c(=O)n3c2c1	.
CCC(=O)Nc1cccc(-c2nc3cc(Cl)ccc3o2)c1C	.
O=C1C(=O)c2ccccc2/C1=C\c1cccc2ccccc12	.
COC(=O)C1=CNC=C(C(=O)OC)C1c1ccsc1	.
O=C(Nc1ccc([N+](=O)[O-])cc1Br)c1ccc(Br)o1	.
O=C(COc1cc2oc(=O)cc(-c3ccccc3)c2cc1Cl)c1ccc(Cl)cc1	.
N#CC(C#N)=Cc1ccc(-c2ccc3c(c2)COC3=O)o1	.
CCOc1ccc(Cl)cc1/C=C1\C(=N)N2N=C(CC)SC2=NC1=O	.
O=C(CCN1C(=O)c2ccccc2C1=O)NCc1ccncc1	.
O=C(COc1ccc(Cl)cc1)N1CCN(C(=O)COc2ccc3ccccc3c2)CC1	.
COc1cc2c(cc1OC)CC1(CCCC1)N=C2	.
COC(=O)C1=C(C)NC(=O)/C1=C\c1ccc(Br)cc1	.
SMILES	VHR inh color
O=C1NN(c2ccccc2)C(=O)/C1=C/c1ccc(-c2ccccc2)o1	110.9
Cc1ccc(-c2ccccc2)n1-c1ccc(Cl)c(C(=O)O)c1	.
O=C(CC1CCCCC1)Nc1ccccc1	96.8
CN1C(=O)NC(=O)/C(=C\c2ccc(N3CCCC3)cc2)C1=O	.
CCOC(=O)c1ccc(N2C(=O)C=CC2=O)cc1	.
Cc1ccc(S(=O)(=O)N/N=C/c2ccc(OC(=O)c3ccccc3[N+](=O)[O-])cc2)cc1	.
COc1ccc(OC)c(NC(=S)NC(NC(=O)c2cccc(I)c2)C(Cl)(Cl)Cl)c1 (configuration not stated)	.

Screening results (PubChem BioAssay)
